About 4,000 (25%) of roughly 16,000 compounds were called active. Inconclusive results (about 26%) are left out. Calls follow the shape of the dose curve; as a rule, active = well fitted curve in the direction sought with a large enough effect; inconclusive = small, poorly fitted or top-dose-only effect, or effect the other way; inactive = no such curve, though single readings can be large or run the other way. The list is a sample of the results.
Biological target: Cytochrome P450 2C9 (Homo sapiens) (UniProt P11712)
Sequence (P11712 whole entry, looked up): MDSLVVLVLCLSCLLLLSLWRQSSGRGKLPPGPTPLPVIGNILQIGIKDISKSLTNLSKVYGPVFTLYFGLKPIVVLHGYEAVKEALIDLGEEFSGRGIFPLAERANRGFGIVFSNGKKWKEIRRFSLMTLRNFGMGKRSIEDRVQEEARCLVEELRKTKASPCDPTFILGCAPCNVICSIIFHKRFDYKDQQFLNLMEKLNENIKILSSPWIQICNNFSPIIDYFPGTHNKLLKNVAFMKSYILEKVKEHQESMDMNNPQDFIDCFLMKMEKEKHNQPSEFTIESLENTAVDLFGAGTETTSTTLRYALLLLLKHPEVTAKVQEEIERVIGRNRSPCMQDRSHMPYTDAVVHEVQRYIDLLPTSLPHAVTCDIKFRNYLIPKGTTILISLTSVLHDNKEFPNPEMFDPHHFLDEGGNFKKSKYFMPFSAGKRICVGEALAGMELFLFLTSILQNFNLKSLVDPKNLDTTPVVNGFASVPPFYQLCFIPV
Assay: Cytochrome panel assay with activity outcomes
Settings: recombinant CYP, pro-luciferin dealkylation, luminescence, p450-cyp2c9; series mostly up to 57.1 µM; activity, negative = inhibition: at the top concentration
% is scaled to controls: 0 for no effect and ±100 for the full control effect.

SMILES | activity, negative = inhibition | AC50
CC[C@@H](c1ccccc1)n1c(=O)n2n(c1=O)[C@H]1[C@H](O)[C@H]3O[C@@H]3/C(=N/OCc3ccccc3)[C@@H]1CC2 | -21.9% [at 11.4 µM] (inactive) | 
COc1cccc(Nc2ncc3nc(-c4cccs4)c(=O)n(Cc4cccs4)c3n2)c1 | -15.7% (inactive) | 
CC(Oc1ccccc1)C(=O)Nc1nc2c(s1)C(=O)CC(C)(C)C2 (stereo unspecified) |  | 6.31 µM (active)
COc1cccc(NC(=O)CSc2nnc(CN3CCOCC3)n2C)c1 | -27.8% (inactive) | 
COc1ccc(NC(=O)NCc2cccn2C)c(OC)c1 | 2.26% (inactive) | 
c1cncc(-c2ccc3ncnc(NC4CCNCC4)c3c2)c1 | 12.8% [at 2.29 µM] (inactive) | 
Cc1ccccc1-c1cc(NCc2cccnc2)ncn1 | -13% [at 2.29 µM] (inactive) | 
O=c1c(Cl)c(N2CCN(S(=O)(=O)c3ccc(F)cc3)CC2)cnn1-c1cccc(Cl)c1 | -28.2% (inactive) | 
Nc1nc(Cl)nc2c1ncn2[C@@H]1O[C@@H](CO)[C@@H](O)[C@H]1O | -24.4% (inactive) | 
COc1ccc(OC)c(CNC(=O)CCNC(=O)Cn2ccc3ccccc3c2=O)c1 | -1.88% (inactive) | 
COC(=O)c1c(NC(C)=O)sc(Cc2ccccc2)c1C |  | 10 µM (active)
C[C@@H](C1=C(CCN(C)C)Cc2ccccc21)c1ccccn1 |  | 0.501 µM (active)
O=C(COc1cccc(NC(=O)c2cccc([N+](=O)[O-])c2)c1)c1ccc(Br)cc1 |  | 0.891 µM (active)
COc1c2c(nc3ccccc13)O[C@H]([C@@](C)(O)CO)C2 | 6.33% [at 25.6 µM] (inactive) | 
CCCCNc1nc(-c2ccccc2)c(C(=O)OCC)cc1C#N |  | 3.16 µM (active)
O=C(N/C(=C\c1cccnc1)C(=O)N1CCOCC1)c1cccc(Br)c1 | -30.3% (inactive) | 
O=c1nc(N2CCCCCC2)nc(N2CCCCCC2)[nH]1 |  | inactive
CCCCCC(=O)O[C@H](CC(=O)O)C[N+](C)(C)C | -7.97% (inactive) | 
COc1ncc2nc(-c3cccs3)c(=O)n(Cc3ccc(F)cc3)c2n1 | -20.3% (inactive) | 
Cc1ccc(S(=O)(=O)Nc2nc(C)c(NC(=O)Nc3ccc(Cl)cc3Cl)s2)cc1 |  | 7.94 µM (active)
CCOC(=O)CSc1n[nH]c(-c2cccnc2)n1 | 0.887% (inactive) | 
COc1ccc(-n2c(=O)c(-c3cccs3)nc3cnc(N4CCN(C)CC4)nc32)cc1 |  | inactive
O=C(CCCc1ccccc1)N1CCN(c2ccc([N+](=O)[O-])cc2)CC1 | -23.7% (inactive) | 
C[C@@H](C(=O)NCc1cccc2ccccc12)[C@H]1C[C@]1(C)[C@H](NC(=O)OCc1ccccc1)c1ccccc1 |  | 3.16 µM (active)

SMILES | activity, negative = inhibition | AC50
CO[C@H]1C[C@@H](O[C@@H]2[C@H](C)[C@H](O[C@@H]3O[C@@H](C)C[C@@H](N(C)C)[C@@H]3O)[C@H](C)C[C@]3(CO3)C(=O)[C@H](C)[C@H](O)[C@H](C)[C@H](C)OC(=O)[C@@H]2C)O[C@@H](C)[C@H]1O | -14.7% [at 25.6 µM] (inactive) | 
C=CCn1c(NCc2ccccc2)nc2ccccc21 | 21.7% (inactive) | 
NCCSCCc1ccccc1 | -27.8% [at 11.4 µM] (inactive) | 
O=c1c(-c2ccccc2)nc2cnc(N3CCOCC3)nc2n1CCc1ccccc1 |  | 7.94 µM (active)
CN(C)c1ccc(-c2cc(N(C)Cc3ccco3)ncn2)cc1 | -6.39% [at 2.29 µM] (inactive) | 
CNc1nc(-c2ccccc2CN(C)C)nc2ccccc12 | 4.11% [at 2.29 µM] (inactive) | 
COc1cc2c(cc1OC)[C@H](c1ccccc1)CN(C)CC2 | -23.8% (inactive) | 
O=C(N/N=C/c1c[nH]c2ccccc12)c1ccn(Cc2ccc(Cl)cc2Cl)n1 |  | 1.26 µM (active)
NCCCCCCCCCCN | 3.55% (inactive) | 
COc1ccc(Oc2nc(C)cc(C)c2S(=O)(=O)c2ccc(C)cc2)cc1 |  | 14.1 µM (active)
COc1cccc(Cn2c(=O)c(-c3ccc(Cl)cc3)nc3cnc(N4CCN(C)CC4)nc32)c1 | 13% (inactive) | 
COc1ccc2nc3c(c([Si](C)(C)C(C)(C)C)c2c1)Cn1c-3cccc1=O |  | 12.6 µM (active)
Cc1ccc(-c2nnn(CC(=O)N(c3ccccc3)C(C(=O)NCC3CCCO3)c3ccc(Cl)cc3)n2)cc1 (stereo unspecified) |  | 0.708 µM (active)
NC(Cc1ccccc1)=NCC(=O)O | -1.5% [at 11.4 µM] (inactive) | 
Clc1ccc2c(NCCNc3ccnc4cc(Cl)ccc34)ccnc2c1 | -3.79% [at 11.4 µM] (inactive) | 
CN1CCN(C2=Cc3ccccc3Oc3ccc(Cl)cc32)CC1 | -10.8% (inactive) | 
COC(=O)N1CCC2(CCN(Cc3nccs3)CC2)CC1 | 6.72% (inactive) | 
COC(=O)[C@@]1(Cc2ccc(F)cc2)[C@H]2c3cc(C(=O)N4CCCC4)n(Cc4ccc(Cl)c(C(F)(F)F)c4)c3C[C@H]2CN1C(=O)c1ccccc1 |  | 12.6 µM (active)
Cc1cc(C)n(CCCNCC(O)c2ccccc2)n1 (stereo unspecified) | -11.4% (inactive) | 
COc1ccc(C(=O)Nc2ccc(OCC(F)(F)C(F)F)c(C(F)(F)F)c2)cc1OC |  | 7.94 µM (active)
Cc1ccc(S(=O)(=O)N[C@H]2COC(=O)C/C=C\[C@H](C)[C@@H](NS(=O)(=O)c3ccc(C)cc3)COC(=O)C/C=C\[C@@H]2C)cc1 | -6.21% [at 11.4 µM] (inactive) | 
COc1cc([C@H](O)C(=O)O)ccc1O | 13.8% (inactive) | 
NCCNS(=O)(=O)c1ccc(N)cc1 | -0.285% [at 11.4 µM] (inactive) | 
CCCn1c(CC)nc([N+](=O)[O-])c1S(=O)(=O)c1ccccc1 | 5.38% (inactive) | 

SMILES | activity, negative = inhibition | AC50
Cc1c(NC(=O)C(C)N2C(=O)c3ccccc3C2=O)c(=O)n(-c2ccccc2)n1C (stereo unspecified) | 0.282% (inactive) | 
CC(CO)(CO)Nc1ncnc2ccccc12 | 15.3% [at 11.4 µM] (inactive) | 
Cc1occc1C(=O)NNC(=O)Cc1ccccc1 | -8.8% (inactive) | 
CCNc1ncc2nc(-c3ccc(Cl)cc3)c(=O)n(Cc3cccc(OC)c3)c2n1 | 6.87% (inactive) | 
CCOC(=O)N/N=C/c1ccc(C)o1 | -28.6% (inactive) | 
COC(=O)C/C=C\[C@@H](C)[C@@H](CO)NS(=O)(=O)c1ccc(C)cc1 | -7.12% [at 11.4 µM] (inactive) | 
O=C1C=C(N2CCN(c3ccccn3)CC2)C(=O)c2c(O)ccc(O)c21 | -10.2% [at 11.4 µM] (inactive) | 
CCCNC(=O)OC[C@@H]1O[C@H](CCON=C(C)C)C=C[C@@H]1Oc1ccc(OC)cc1 | 2.96% [at 11.4 µM] (inactive) | 
COc1cc2c(cc1OC)-c1cc3ccc(OC)c(OC)c3c[n+]1CC2 | -16.3% [at 25.6 µM] (inactive) | 
CCOC(=O)c1ccc(N/C(=N\S(=O)(=O)c2ccccc2C)c2ccccc2)cc1 |  | 3.98 µM (active)
Cc1cc(C)c(S(C)(=O)=O)c(Oc2ccc(C(C)(C)C)cc2)n1 |  | 7.08 µM (active)
COc1ccc2c(c1)N(CC[C@H]1CCCCN1C)c1ccccc1S2 | -3.81% [at 11.4 µM] (inactive) | 
CC(CO)Nc1nc(SCc2ccccc2)nc2sc3c(c12)CCC3 (stereo unspecified) |  | 4.47 µM (active)
Cc1ccc(NCC(=O)N/N=C/c2ccc(OC(=O)c3ccco3)cc2)cc1 |  | 8.91 µM (active)
Cc1nc2ccccn2c1C(=O)CSc1ccccc1Cl |  | 11.2 µM (active)
Cc1ccc(Cc2cnc(NC(=O)c3cccs3)s2)cc1 |  | 8.91 µM (active)
CCOC(=O)N1CCN(C(=O)c2oc3ccc(S(=O)(=O)N4CCCCC4)cc3c2C)CC1 |  | 10 µM (active)
Cc1noc(C)c1-c1cc(Nc2ccccc2)ncn1 | -12.1% [at 2.29 µM] (inactive) | 
CO[C@@H]1COC(=O)[C@@H](CCSC)NC(=O)C/C=C\[C@@H](C)COC(=O)[C@H](C)NC(=O)C/C=C\[C@H]1C | 10% [at 11.4 µM] (inactive) | 
Cc1ccccc1/C=C\C1=NCCN1 | 16.2% (inactive) | 
O=C(c1cnccn1)N1CCC2(CC1)CN(c1cccc(-c3ccccc3)c1)C2 | -12.8% (inactive) | 
O=c1c(-c2cccc(Cl)c2)nc2cncnc2n1-c1ccccc1 |  | 10 µM (active)
Cc1c2c(nc3ccccc13)-c1cccc(=O)n1C2 | -16.3% (inactive) | 
O=c1c(C=Nc2ccc(Oc3ccccc3)cc2)c[nH]n1-c1cccc(Cl)n1 |  | 6.31 µM (active)

SMILES | activity, negative = inhibition | AC50
Cc1nn(-c2ccc(F)cc2)c(C)c1NS(=O)(=O)c1ccc2ccccc2c1 |  | 12.6 µM (active)
CSc1nc(N)c2ncn([C@H]3O[C@H](COP(=O)(O)OP(=O)(O)O)[C@@H](O)[C@@H]3O)c2n1 | -4.22% (inactive) | 
O=C(O)CC(O)C(=O)O (stereo unspecified) | -7.21% (inactive) | 
COc1ccccc1-c1cncnc1NCc1cccnc1 | 3.29% [at 2.29 µM] (inactive) | 
C=CC[C@@H]1C=C[C@H](O/N=C(\C)CCN2CCc3nc(CC)c(CC)cc3C2)[C@H](CO)O1 | -6.8% [at 11.4 µM] (inactive) | 
CN1CCCCC1=NCCCn1cnc2c1c(=O)n(C)c(=O)n2C | 6.66% (inactive) | 
Cc1ccc(OCC(=O)NNC(=O)c2cc3ccccc3o2)cc1 | -5.57% (inactive) | 
CCCOc1ccc(/C=C/C(=O)Nc2ccc([N+](=O)[O-])cc2C)cc1OC | 3.29% (inactive) | 
O=C(O)/C=C/C(=O)Nc1ccc(F)cc1F | -8.84% (inactive) | 
Cc1c(C(=O)NC2CCCc3ccccc32)oc2ccc(S(=O)(=O)N3CCOCC3)cc12 (stereo unspecified) |  | 7.08 µM (active)
COCCn1c(=O)c(-c2ccc(Cl)cc2)nc2cnc(N3CCOCC3)nc21 | -14.6% (inactive) | 
O=C1c2ccccc2-c2ccc(NC(=O)[C@H]3CCCC[C@@H]3C(=O)O)cc21 | -10.8% [at 11.4 µM] (inactive) | 
CN1CCN(c2ncc3nc(-c4cccs4)c(=O)n(-c4ccccc4)c3n2)CC1 | -2.31% (inactive) | 
Cc1cc(C)nc(SCC(=O)N/N=C\c2sccc2C)n1 | -15.8% (inactive) | 
CCCCNC(=O)CSc1nc2cc(OC)c(OC)cc2c(=O)n1Cc1ccc(OC)cc1 |  | 2.24 µM (active)
O=C(NCC1CCC(C(=O)O)CC1)OCc1ccccc1 (stereo unspecified) | 1.84% (inactive) | 
c1ccc(NCCSc2nc3ccccc3s2)cc1 | -12.4% [at 11.4 µM] (inactive) | 
Cc1ccc(CCN2CC(C(=O)NCCN3CCOCC3)CC2=O)cc1 (stereo unspecified) | -10.2% (inactive) | 
O=C(NC1CCCCC1)C1CC=CCC1C(=O)OCC(Cl)=C(Cl)Cl (stereo unspecified) |  | 1.41 µM (active)
CC1=NOC(=O)/C1=C\c1ccc(-c2ccc(Cl)cc2Cl)o1 |  | 10 µM (active)
O=C(NCCc1c[nH]c2ccccc12)[C@H]1C[C@@H]1[C@H](NP(=O)(c1ccccc1)c1ccccc1)c1ccccc1 |  | 2 µM (active)
Oc1c(Cl)cc(C(c2cc(Cl)c(O)c(Cl)c2)C(c2cc(Cl)c(O)c(Cl)c2)c2cc(Cl)c(O)c(Cl)c2)cc1Cl |  | 0.1 µM (active)
COc1ccc(C(=O)CN2C(=O)NC(C)(c3ccccc3)C2=O)cc1OC (stereo unspecified) |  | 3.55 µM (active)
COCCNc1nc(-c2ccc(C(=O)N(C)C)cc2)nc2ccccc12 | -2.68% [at 2.29 µM] (inactive) | 

Reference: PubChem BioAssay AID1851 (National Center for Advancing Translational Sciences (NCATS), 2009)
